Out of some 16,000 compounds screened, about 5,100 (32%) were called active. About 25% were inconclusive and are not listed. Calls come from the whole dose curve; as a rule, active = well fitted curve in the direction sought with a large enough effect; inconclusive = small, poorly fitted or top-dose-only effect, or effect the other way; inactive = no such curve, though single readings can be large or run the other way. The list shows a part of the results.
Target: Cytochrome P450 3A4 (Homo sapiens) (UniProt P08684)
Sequence (P08684 whole entry, looked up): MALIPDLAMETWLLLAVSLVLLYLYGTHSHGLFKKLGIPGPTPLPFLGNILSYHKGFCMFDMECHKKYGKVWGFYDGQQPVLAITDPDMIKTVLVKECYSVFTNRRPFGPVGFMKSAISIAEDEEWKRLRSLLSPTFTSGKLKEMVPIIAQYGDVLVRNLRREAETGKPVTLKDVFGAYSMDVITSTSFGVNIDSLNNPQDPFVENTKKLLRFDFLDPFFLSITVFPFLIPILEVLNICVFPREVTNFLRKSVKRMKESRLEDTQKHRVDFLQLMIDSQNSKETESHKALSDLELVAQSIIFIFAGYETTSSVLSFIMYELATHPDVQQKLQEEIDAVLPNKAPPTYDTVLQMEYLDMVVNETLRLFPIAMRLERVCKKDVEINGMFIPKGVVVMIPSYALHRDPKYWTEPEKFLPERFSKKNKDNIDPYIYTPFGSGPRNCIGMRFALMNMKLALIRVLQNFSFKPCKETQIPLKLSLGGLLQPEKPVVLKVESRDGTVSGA
Assay: Cytochrome panel assay with activity outcomes
Settings: recombinant CYP, pro-luciferin dealkylation, luminescence, p450-cyp3a4; series mostly up to 57.1 µM
% is set by controls: 0 for no effect and ±100 for the full control effect.

SMILES | activity, negative = inhibition | AC50
CCOC(=O)c1ncn2c1[C@H]1CCCN1C(=O)c1cc(OC)ccc1-2 | inactive | –
Cc1ncc([N+](=O)[O-])n1CCN=[N+]=[N-] | -15.3% [at 11.4 µM] (inactive) | –
CN1CCN(c2ncc3ncc(=O)n(C)c3n2)CC1 | inactive | –
C[C@@]12CC[C@H](O)C[C@@H]1CC[C@@H]1[C@@H]2CC[C@@]2(C)[C@@H](C3=CC(=O)OC3)[C@H](O)C[C@]12O | -21.4% [at 11.4 µM] (inactive) | –
CCC(=O)Nc1ccc(N2CCN(CC)CC2)c(Cl)c1 | inactive | –
O=C(Nc1cccc2ccccc12)c1nn(C23CC4CC(CC(C4)C2)C3)cc1Br | inactive | –
C[C@@H]1O[C@H](O[C@@H]2C[C@@H](O)[C@]3(CO)[C@H]4[C@H](O)C[C@]5(C)[C@@H](C6=CC(=O)OC6)CC[C@@]5(O)[C@@H]4CC[C@]3(O)C2)[C@@H](O)[C@H](O)[C@H]1O | inactive | –
CCN1C[C@@]2(COC)CC[C@H](O)[C@@]34[C@@H]2C[C@@H]([C@@H]13)[C@]1(O)C[C@@H](OC)C2C[C@H]4[C@H]1[C@H]2OC(C)=O | inactive | –
C[C@@]12CCC(=O)C=C1C=C[C@H]1[C@H]3CC[C@](O)(CCC(=O)O)[C@]3(C)CC[C@@H]12 | inactive | –
Cc1ccc(OP(=O)(Oc2ccc(C)cc2)N2C=Cc3ccccc3[C@H]2C#N)cc1 | – | 2.51 µM (active)
CCN1C[C@@]2(COC)CC[C@H](OC)[C@]34[C@@H]1[C@]1(OCO[C@@]15C[C@@H](OC)C1C[C@H]3[C@H]5[C@@H]1OC)[C@H](O)[C@@H]24 | inactive | –
O=C(CCCN1CCC(n2c(=O)[nH]c3ccccc32)CC1)c1ccc(F)cc1 | inactive | –
CCNC(=O)[C@@H]1O[C@@H](n2cnc3c(N)ncnc32)[C@H](O)[C@H]1O | inactive | –
OC1(c2ccc(F)cc2)CCNC1 (configuration not stated) | inactive | –
O=C(Oc1ccccc1)N1CCC2(CCCN(Cc3nccs3)C2)CC1 | – | 12.6 µM (active)
C[N+]1(C)CCO[C@](O)(c2ccc(-c3ccc([C@]4(O)C[N+](C)(C)CCO4)cc3)cc2)C1 | 0.891% [at 25.6 µM] (inactive) | –
NCCc1ccc(S(=O)(=O)F)cc1 | inactive | –
C=CCN1CCC2(C)c3cc(O)ccc3C[C@H]1[C@H]2C | inactive | –
COC1=C[C@H]2C3=C([C@H]2C1=O)[C@H](NC(C)=O)CCc1cc(OC)c(OC)c(OC)c13 | inactive | –
O=C(Oc1ccccc1)N1CCC2(CCN(Cc3ccncc3)CC2)CC1 | – | 12.6 µM (active)
Nc1nc(OCc2ccccc2)c2[nH]cnc2n1 | – | 7.94 µM (active)
CNC(=S)NC1CC2CCCC(C1)N2CC(C)C (configuration not stated) | inactive | –
